# Test results: the supplement of paper PMC6555819
# Experiments:
# Experiment in all cases: PBM binding z-score (relative to random genomic background probes); higher = stronger binding; sequences stand for … in GC…GCGATTGACAGCGTAGAATGAAGG
# [1] = system: RARb homodimer (NR concentration 270 nM)
# Procedure, shortened: (§1)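 Ligand-free nuclear receptor dimers were bound for 1 h to custom Agilent 4×180K protein-binding microarrays. Detection used antibodies against each partner (one per run). Binding z-scores rest on regression-normalized fluorescence, with random background probes as the reference.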
# [2] = system: RARg:RXRa (NR concentration 270 nM, RXRa partner concentration 90 nM)
# Procedure, shortened: as §1
# [3] = system: RARg homodimer (NR concentration 270 nM)
# Procedure, shortened: as §1
# [4] = system: RXRa DBDmut IVT, anti-RXR (DBD mutation: RXRa K156A/R161A, NR concentration 90 nM)
# Procedure, shortened: as §1
# [5] = system: RXRa homodimer (NR concentration 180 nM)
# Procedure, shortened: as §1
# [6] = system: THRa:RXRa (NR concentration 90 nM, RXRa partner concentration 90 nM)
# Procedure, shortened: as §1
# [7] = system: THRa homodimer (NR concentration 90 nM)
# Procedure, shortened: as §1
# [8] = system: VDR homodimer (NR concentration 270 nM)
# Procedure, shortened: as §1
Sequence,PBM binding z-score [1],PBM binding z-score [2],PBM binding z-score [3],PBM binding z-score [4],PBM binding z-score [5],PBM binding z-score [6],PBM binding z-score [7],PBM binding z-score [8]
TCTTGTAGATCAAGCTGGTTAAGAAAGCCTGAGT,-0.589,-0.384,-0.528,0.614,-0.39,-0.367,-0.87,-0.547
ACCTCTAGGTAACCAAGTTCAGTGAATGCCGAAC,1.28,0.433,0.365,0.736,0.358,1.25,0.385,2.26
ACAGACAGGTGATGATGGTAACTCAGGCTATCAT,0.184,0.343,0.369,-0.173,0.335,0.48,0.015,0.157
CGTCAAAGTGCAAGGTAACGTAACAGAAAGCAGC,0.846,0.771,1.24,1.21,0.508,1.08,0.0291,0.017
ATCTCTAAGTAAAGATAGTTCAGTGAATGCAAAT,0.667,0.945,0.889,0.232,0.538,0.429,-0.328,0.578
GCTTACGGGTAAAAGGTTATAGCATGAATAGAAT,1.59,2.68,1.35,0.423,3.38,1.64,-0.0699,0.48
CGTCCAAGGTCAATGCTAGGTCTGTGAAAGCATT,3.89,5.81,6.03,3.79,4.4,3.78,2.25,2.69
CGAACTAGGTCAAGGACGGTGAATCTCCGCACGC,2.96,3.53,4.38,0.975,2.64,2.88,1.24,-0.409
CCTACAGGGTCAGCTAGGCCAGAGTAGGGACGGC,3.06,4.32,4.38,1.01,4.59,3.02,0.663,0.899
GCGACTGGCGCAAAGCAGGTTACCATAAGGTTGG,-0.0806,-0.27,-0.774,-0.791,-0.0574,0.636,-0.543,-0.861
AAAATGAGGTTACCAAAGATCAGGGAAACGCTTG,0.885,2.37,1.81,1.54,2.93,3.06,0.766,0.152
AGAATGAGGTTATCAAGATCAGGGAATTGCGGTC,1.07,1.5,1.12,1.46,2.19,2.49,0.835,0.805
CAGCCTAGGTCAGGGCCCGTATAGGAGGAACGTT,2.26,2.9,3.84,-0.894,1.46,1.73,0.213,-0.478
TCTAGTAGGTTACCAATGGGGCATTCAGCTTTCT,0.934,1.47,0.705,1.13,0.88,0.163,-0.277,0.254
TCTGCTAGGTCAGTTGGTCAGCTATCGAGCTGCC,2.69,2.62,3.33,0.537,0.914,1.2,0.162,-0.608
ATCTCTAGGTAAGACCCAGTTCAGTGAAGAACGC,0.62,0.282,0.0331,0.175,0.283,0.738,0.878,1.3
CCTAGTTGGTCAGGAGATCACACACCGGATATGA,0.781,0.628,1.01,0.108,0.347,-0.184,0.385,0.435
TCGAGTAGGTTACCAATGGGGCATTCTGCTTTCT,0.45,0.898,0.393,0.539,0.447,-0.229,-0.884,-0.862
TTACCAAGGTAAAGGTCGTTGATCCCTCTGTAGA,2.13,1.95,1.08,0.533,2.7,2.48,0.667,1.55

Sequence,PBM binding z-score [1],PBM binding z-score [2],PBM binding z-score [3],PBM binding z-score [4],PBM binding z-score [5],PBM binding z-score [6],PBM binding z-score [7],PBM binding z-score [8]
ACTTACGGGTCAACGAGGGTATAGCACGCGTATA,3.24,5.55,4.88,2.4,5.63,3.42,-0.0304,2.67
ACTATTAGTTGAGCCGAGGGCAACCGATAGGTTG,1.35,0.604,0.752,0.39,0.52,2.57,0.523,0.692
AGAATGAGTTTAAGATCAGGGAAACAGAATACAT,-0.102,0.254,0.612,2.68,0.484,0.276,-0.184,2.06
CATACTGGGCCAAAGGTCATTGATTCCAATGCTC,4.79,5.89,5.04,1.73,6.78,3.47,1.03,2.42
TCACATAGGTAAAAGGTGAAAGTCGGTGTGGTAA,1.98,2.02,0.992,1.3,3.3,1.72,0.0653,-0.0676
GGAACGAGGGCATTCGAGTTGATCGCATGGCGAT,0.71,1.11,1.52,3.18,0.775,3.44,-0.598,3.38
ATGTCTAGGTAACAAGTTCAGTGAAAGAGAGGAC,1.85,1.29,1.35,0.903,0.727,1.56,0.576,2.23
ACTATTAGTTGAGACGGGGGCAACCGATAGGTTG,1.92,2.03,1.77,1.55,1.42,3.01,1.12,1.98
AGAATGAGATTAAGATCAGGGAAACAGAATACAT,-0.523,0.0579,0.312,-0.493,-0.0987,-0.0153,-0.567,-0.0769
ATCTCTAGGTAAAGTTCAGTGACAGATCGATAGA,2.63,1.99,2.63,1.51,1.39,1.31,0.436,2.61
CAAACTAGATCACCGGAAGGTCAAAGTCCGCATG,4.03,4.08,2.88,0.674,3.47,2.76,1.06,2.12
CAAACTAGGTCACCGGAAGGTCAAATTCCGCATG,5.55,8.17,7.31,2.13,6.55,4.58,3.11,2.93
CCTTTCGGGTCACGAGGTTATAGCACGACGAGCG,4.31,6.29,5.8,2.08,7.39,4.52,3.83,2.77
ACTCGGAGGACAAAGGTCATAGCTACGCCAGTGA,4.7,6.88,5.24,1.91,6.51,4.13,1.2,2.55
ATATGTAGGTTAGCTGGGCTCATTCAGACTAGGC,0.13,0.263,0.55,-0.108,0.38,0.702,-0.522,-0.144
TCGAGTAGGTTACCAATGGGGCAATCAGCTTTCT,0.687,1.67,0.463,0.325,0.707,0.302,-0.774,-0.712
AGAACGAGGGCACGCTAAGTTGATAGCAGAGTAG,1.19,2.2,2.4,1.74,1.49,1.97,0.0343,1.42
TCTAGCAGGCCAGAGGGTCACCCAAGAGGTACGG,2.74,3.04,2.17,-0.135,2.96,1.97,0.143,0.203
AGAATGAGTTTACCAAAGATCAGGGAAACGCTTG,-0.757,-0.0513,0.236,3,0.272,-0.103,-0.687,1.78

Sequence,PBM binding z-score [1],PBM binding z-score [2],PBM binding z-score [3],PBM binding z-score [4],PBM binding z-score [5],PBM binding z-score [6],PBM binding z-score [7],PBM binding z-score [8]
CGAACTAGGTCATCCAGGACAGCGAATACATTGA,3,3.97,4.81,2.19,2.73,3.84,2.24,1.93
ACTATTAGTTGAGACGAGGGCAACCGCTAGGTTG,1.35,0.408,0.507,0.704,0.516,2.66,0.222,0.863
CCGAGTAGGTTATGGCGCATTCAGGCAACGGTGA,0.598,0.0806,0.1,-0.0161,0.365,0.169,0.321,-0.2
GCGACTGGGACAAAGCAGGTTACCATAAGGTTGG,0.587,0.308,0.367,-0.523,0.419,1.59,0.162,-0.161
ATCTCTAGGTAAAAGTTCAGAGAATCCCGAGGAT,2.16,2.02,1.97,0.853,1.87,1.24,-0.00417,1.91
CAAACTAGGTCAAAGGTCAAAGTCGAGCCAACCA,4.96,8.83,7.42,2.87,10.2,4.74,1.83,3.41
CGAACTAGGTCATTGACGGGACAGTGAATAGTAA,2.6,4.41,4.35,2.41,2.61,2.63,0.664,0.927
TCATATAGGTAAACAGTTGAAAGTCCGTAAGTTA,0.802,0.44,0.23,1.9,0.856,0.535,0.428,0.845
ACTAGCAGGCGAAGGGTCACTCAAGATTAGTCCG,3.34,3.45,3.42,0.405,3.49,2.32,-0.224,0.989
CAAACTAGGTCAAGAGGTCAAATTCCGCTTCCCG,5.63,8.27,7.69,2.86,8.31,4.58,2.73,4.49
ACTGGTTGGTCAGCTGAGGTCACACACAATTCGG,4.63,4.08,4.57,1.23,4.2,5.13,5.73,4.2
ATCTCGAGGTAAAGATAGTTCAGTGAATGCAAAT,0.904,0.819,0.829,-0.272,0.518,1.5,-0.16,0.272
CCTCGGAGGACAACAGGTGGTCAGAGCTGCCAGA,0.83,0.693,1.32,-0.142,-0.432,0.397,-0.269,-0.187
GGAACGAGGGCTTTCGAGTTGATAGCATGGCGAT,-0.798,-0.258,-0.353,0.228,-0.0785,0.893,-0.983,0.344
GCTTGTAGATCAACGTTAAGAAAGACTAAGCTAA,-0.408,-0.256,-0.209,0.0501,-0.405,-0.214,-0.701,-0.764
AGAATGAGCTTATACGTAGATCAGGGAAGAAAGT,-0.75,-0.102,-0.0616,-0.769,-0.13,-0.46,-0.669,-0.447
CATACAGGGTCAGCTAGGCCACAGTAGGGACGGC,3.58,4.56,4.98,1.69,4.55,3.28,1.02,1.89
TCTTGTAGATCAATAGAGGTTAAGAAGGTGCGCT,1.27,0.969,0.482,0.518,1.33,2.37,-0.695,0.298
